Reference: PubChem BioAssay (NCATS)
Inconclusive results are not listed. Entries that show only a call come without a potency. The source made the active and inactive calls. Calls follow the shape of the dose curve; as a rule, active = well fitted inhibition curve with a large enough effect; inconclusive = small, poorly fitted or top-dose-only effect; inactive = flat fitted curve, though single readings scatter.

Key:
Test in all cases: qHTS profiling for inhibitors of Plasmodium falciparum proliferation (AID 504749); also: nearly all actives have a fitted effect of over 60% in size
Settings in all cases: P. falciparum in erythrocytes, SYBR Green DNA, 72 h; series mostly up to 28.7 µM
ATS189 = test system: ATS189
Outline: (§1)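 SYBR Green fluorescence of parasite DNA, read after lysis and overnight dark incubation, measured growth over 72 h in erythrocyte culture at 0.3% parasitemia and 2.5% hematocrit. Data normalised to DMSO and 0.29 uM artemisinin, with plate-drift correction.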

ATS95 = test system: ATS95
Outline: as §1

C2A = test system: C2A
Outline: as §1

CP185 = test system: CP185
Outline: as §1

CP191 = test system: CP191
Outline: as §1

CP192 = test system: CP192
Outline: as §1

CP194 = test system: CP194
Outline: as §1

CP201 = test system: CP201
Outline: as §1

CP203 = test system: CP203
Outline: as §1

CP211 = test system: CP211
Outline: as §1

CP215 = test system: CP215
Outline: as §1

CP217 = test system: CP217
Outline: as §1

CP237 = test system: CP237
Outline: as §1

CP238 = test system: CP238
Outline: as §1

CP247 = test system: CP247
Outline: as §1

CP252 = test system: CP252
Outline: as §1

CP256 = test system: CP256
Outline: as §1

CP260 = test system: CP260
Outline: as §1

CP262 = test system: CP262
Outline: as §1

CP250 = test system: CP250
Outline: as §1
Potency is read from the fitted curve at half-maximal effect.

| SMILES | Potency (ATS189) | Potency (ATS95) | Potency (C2A) | Potency (CP185) | Potency (CP191) | Potency (CP192) | Potency (CP194) | Potency (CP201) | Potency (CP203) | Potency (CP211) | Potency (CP215) | Potency (CP217) | Potency (CP237) | Potency (CP238) | Potency (CP247) | Potency (CP252) | Potency (CP256) | Potency (CP260) | Potency (CP262) | Potency (CP250) |
| --- | --- | --- | --- | --- | --- | --- | --- | --- | --- | --- | --- | --- | --- | --- | --- | --- | --- | --- | --- | --- |
| CN(C)CCc1c[nH]c2ccc(Cn3cncn3)cc12 | inactive | inactive | inactive | inactive | inactive | inactive | inactive | inactive | inactive | inactive | inactive | inactive | inactive | inactive | inactive | inactive | inactive | inactive | inactive |  |
| O=P(O)(O)C(O)(Cn1ccnc1)P(=O)(O)O | inactive | inactive | inactive | inactive | inactive | inactive | inactive | inactive |  | inactive | inactive | inactive | inactive | inactive | inactive | inactive | inactive | inactive | inactive | inactive |
| CCCCCCCCOc1ccccc1C(=O)Nc1ccc(C(=O)OCC[N+](C)(CC)CC)cc1 |  | 7.94 µM (active) | 12.6 µM (active) | 8.91 µM (active) | 7.94 µM (active) |  |  |  |  |  |  | 10 µM (active) | 7.94 µM (active) | 8.91 µM (active) | 10 µM (active) |  |  | 7.08 µM (active) | inactive |  |
| CC(C)c1ccc2oc3nc(N)c(C(=O)O)cc3c(=O)c2c1 | inactive | inactive | inactive | inactive |  | inactive | inactive | inactive | inactive | inactive | inactive |  | inactive | inactive | 5.62 µM (active) |  | inactive |  | inactive |  |
| O=C1CCc2ccc(OCCCCN3CCN(c4cccc(Cl)c4Cl)CC3)cc2N1 |  |  |  |  | 8.91 µM (active) | inactive | inactive | inactive | inactive | inactive | inactive |  | 14.1 µM (active) |  |  |  | inactive | 11.2 µM (active) | inactive |  |
| CCc1nc(N)nc(N)c1-c1ccc(Cl)cc1 | inactive | inactive | inactive | inactive |  | inactive | inactive | inactive | inactive |  |  |  |  | inactive |  |  | inactive | inactive | inactive | inactive |
| Cc1nc(Nc2ncc(C(=O)Nc3c(C)cccc3Cl)s2)cc(N2CCN(CCO)CC2)n1 |  |  |  |  |  | inactive |  | inactive |  |  |  |  |  | inactive |  |  | inactive | inactive | inactive |  |
| Cc1c(C(=O)NN2CCCCC2)nn(-c2ccc(Cl)cc2Cl)c1-c1ccc(Cl)cc1 |  |  |  |  | 11.2 µM (active) |  | 16.9 µM (active) |  | 13.5 µM (active) |  | 13.5 µM (active) | 11.2 µM (active) | 12.6 µM (active) |  | 7.94 µM (active) |  | 11.2 µM (active) |  | inactive |  |
| CCC(C)(Oc1ccc(C2(c3ccc(OC(C)(CC)C(=O)O)cc3)CCCCC2)cc1)C(=O)O (centres undefined) | inactive | inactive | inactive | inactive | inactive |  | inactive | inactive | inactive | inactive | inactive | inactive | inactive | inactive | inactive | inactive | inactive |  | inactive | inactive |
| Clc1ccc(C(Cn2ccnc2)OCc2ccsc2Cl)c(Cl)c1 (centres undefined) | 6.31 µM (active) | 7.08 µM (active) |  | 7.94 µM (active) | 7.08 µM (active) | 16.9 µM (active) | 8.49 µM (active) |  | 4.78 µM (active) | 13.5 µM (active) | 6.01 µM (active) | 5.01 µM (active) | 3.98 µM (active) | 10 µM (active) | 5.01 µM (active) | 7.94 µM (active) | 10 µM (active) | 11.2 µM (active) | 13.5 µM (active) | 11.2 µM (active) |
| Cc1cc(=O)c2c(O)c3c(O)cc(=O)c4c3c3c(cc(O)c1c23)C(C)(C)C=4O | 1.41 µM (active) | 2 µM (active) | 1.58 µM (active) | 1.58 µM (active) | 1.12 µM (active) |  | 2.69 µM (active) |  | 1.9 µM (active) |  | 2.39 µM (active) | 0.891 µM (active) | 1.41 µM (active) | 1 µM (active) | 1.78 µM (active) | 1.26 µM (active) | 1.58 µM (active) | 1.58 µM (active) |  | 1.41 µM (active) |
| c1ccc2[nH]c(-c3cscn3)nc2c1 |  | inactive | inactive |  | inactive | inactive | inactive | inactive | inactive | inactive | inactive | inactive | inactive | inactive |  | inactive | inactive | inactive | inactive |  |
| CC(C)(S)[C@@H](N)C(=O)O | inactive | inactive | inactive | inactive | inactive |  | inactive | inactive | inactive | inactive | inactive | inactive | inactive | inactive | inactive | inactive | inactive | inactive | inactive | inactive |
| COCCCOc1ccnc(CS(=O)c2nc3ccccc3[nH]2)c1C (centres undefined) | inactive | inactive | inactive | inactive |  | inactive |  | inactive | inactive | inactive | inactive | inactive |  | inactive |  | inactive | inactive |  | inactive | inactive |
| CCC[C@@H]1C[C@@H](C(=O)N[C@@H]([C@H]2O[C@H](SC)[C@H](O)[C@@H](O)[C@H]2O)[C@@H](C)O)N(C)C1 | inactive |  |  |  |  |  |  |  |  |  | 2.69 µM (active) |  |  |  |  |  | 0.398 µM (active) |  | 2.39 µM (active) | inactive |
| CN1CCC(=C2c3ccccc3CCc3sccc32)CC1 |  |  | inactive |  |  |  |  |  |  |  |  |  |  |  |  |  |  |  | inactive | inactive |
| Cn1c(NCCN(CCO)CCCc2ccc([N+](=O)[O-])cc2)cc(=O)n(C)c1=O | inactive | inactive | inactive | inactive |  | inactive | inactive | inactive | inactive | inactive | inactive | inactive | inactive | inactive |  | inactive | inactive | inactive | inactive | inactive |
| N=C(N)c1ccc2cc(OC(=O)c3ccc(N=C(N)N)cc3)ccc2c1 |  |  |  |  | 3.98 µM (active) | inactive |  |  |  |  |  |  | 7.08 µM (active) |  | 8.91 µM (active) |  |  |  |  | inactive |
| CCCCC(CC)COC(=O)C(C#N)=C(c1ccccc1)c1ccccc1 (centres undefined) |  |  | inactive |  |  | inactive |  | inactive | inactive | inactive |  |  |  | inactive |  | inactive | 8.91 µM (active) |  | inactive |  |
| Cc1cc(=O)oc2cc(O)ccc12 |  | inactive |  |  | inactive | inactive | inactive | inactive | inactive | inactive | inactive |  | inactive |  |  |  |  |  |  |  |
| CC1=C(C)C(=O)C(C(CCCCCC(=O)O)c2ccccc2)=C(C)C1=O (centres undefined) |  | inactive |  | inactive | inactive | inactive |  | inactive |  |  |  |  | inactive | inactive | 3.98 µM (active) |  | inactive | inactive | inactive |  |
| CN(c1nccc(=O)[nH]1)C1CCN(c2nc3ccccc3n2Cc2ccc(F)cc2)CC1 | inactive |  | inactive | inactive | inactive | inactive |  | inactive |  |  |  |  | inactive | inactive |  | inactive | inactive | inactive | inactive | inactive |
| CC[C@]1(O)C[C@H]2CN(CCc3c([nH]c4ccccc34)[C@@](C(=O)OC)(c3cc4c(cc3OC)N(C=O)[C@H]3[C@@](O)(C(=O)OC)[C@H](OC(C)=O)[C@]5(CC)C=CCN6CC[C@]43[C@@H]65)C2)C1 |  | 2.51 µM (active) | 2 µM (active) | 1.58 µM (active) | 2.24 µM (active) |  | 1.69 µM (active) |  |  | 2.13 µM (active) |  | 4.47 µM (active) | 0.0501 µM (active) | 2.24 µM (active) |  | 3.55 µM (active) | 2.24 µM (active) | 0.0794 µM (active) |  | 3.55 µM (active) |
| Nc1nc(Cl)nc2c1ncn2[C@H]1C[C@H](O)[C@@H](CO)O1 | inactive | inactive | inactive | inactive | inactive |  |  |  |  |  |  | inactive | inactive | inactive | inactive | inactive | inactive | inactive |  | inactive |
| Cc1cc(C2CCCCC2)n(O)c(=O)c1 |  |  |  |  | 3.16 µM (active) |  |  |  | 6.42 µM (active) | 6.42 µM (active) | 1.02 µM (active) | 3.55 µM (active) |  |  |  | 3.55 µM (active) |  |  |  |  |
| O=C(OC1C[C@H]2CC[C@@H](C1)[N+]21CCCC1)C(O)(c1ccccc1)c1ccccc1 (some centres undefined) |  |  | 5.01 µM (active) | 2.82 µM (active) |  | 3.79 µM (active) |  |  |  | 1.9 µM (active) |  |  |  | 3.55 µM (active) |  |  | 3.55 µM (active) |  | 4.26 µM (active) |  |
| COC1=C(OC)C(=O)C(CCCCCCCCCCO)=C(C)C1=O | inactive | inactive | inactive | inactive |  | inactive | inactive | inactive | inactive | inactive | inactive | inactive | inactive | inactive |  | inactive | inactive | inactive | inactive | inactive |
| Cc1ccc(NC(=O)c2ccc(CN3CCN(C)CC3)cc2)cc1Nc1nccc(-c2cccnc2)n1 | 12.6 µM (active) | 10 µM (active) | 11.2 µM (active) |  |  |  |  |  |  |  |  | 11.2 µM (active) | 8.91 µM (active) |  |  |  |  |  |  |  |
| O=C(CS(=O)Cc1ccco1)NCC=CCOc1cc(CN2CCCCC2)ccn1 (centres undefined) | inactive | inactive | inactive | inactive |  | inactive | inactive | inactive | inactive | inactive | inactive | inactive | inactive | inactive | inactive | inactive |  | inactive | inactive | inactive |
| O=C(O)c1cn(-c2ccc(F)cc2)c2cc(N3CCNCC3)c(F)cc2c1=O | inactive |  | inactive |  | inactive | inactive |  |  |  |  |  | inactive |  |  | inactive |  |  |  |  | inactive |
